Reference: PubChem BioAssay AID489008 (National Center for Advancing Translational Sciences (NCATS), 2010)
Results filed as inconclusive are left out. Calls of active or inactive are those of the source. Calls come from the whole dose curve; as a rule, active = well fitted inhibition curve with a large enough effect; inconclusive = small, poorly fitted or top-dose-only effect; inactive = flat fitted curve, though single readings scatter.

Biological target: Ferritin light chain (Equus caballus) (UniProt P02791)
Sequence (P02791 2-175 limits assumed): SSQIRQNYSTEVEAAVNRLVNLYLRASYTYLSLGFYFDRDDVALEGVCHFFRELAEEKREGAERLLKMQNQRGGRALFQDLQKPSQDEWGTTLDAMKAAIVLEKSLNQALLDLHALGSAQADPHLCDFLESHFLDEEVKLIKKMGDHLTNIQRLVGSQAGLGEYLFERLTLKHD
Test: Confirmation Assay for Identification of Novel General Anesthetics; note: nearly all actives have a fitted effect of over 40% in size
Conditions: apoferritin 1-aminoanthracene fluorescence displacement
Method in brief: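 Horse apoferritin (10 uM) pre-loaded with 1-AMA (50% saturated, PBS) exposed to compounds 10 min at room temperature; loss of 1-AMA fluorescence (380/535 nm) scaled between free and bound ligand, curves fitted with Hill equation.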
Potency is the fitted concentration of half-maximal effect.

Potency, active:
O=C(CCSc1ccccc1)NC(=O)COC(=O)C1CCCCC1 35.5 µM
Fc1ccccc1CSc1nncn1NC/C=C/c1ccccc1 31.6 µM
Cc1cc(C(=O)OCC(=O)N2C(C)CCCC2C)c(C)o1 (stereo not drawn) 14.1 µM
O=C(COC(=O)/C=C/c1ccccc1Cl)NC1CCCCCC1 6.31 µM
CC1Cc2ccccc2N1C(=O)CSC1=NCCS1 (stereo not drawn) 10 µM
Fc1ccc(CNc2ccc(CNc3ncn[nH]3)cc2)cc1 17.8 µM
O=C(COC(=O)c1cccs1)NC12CC3CC(CC(C3)C1)C2 11.2 µM
COC(=O)c1ccc(/C=N/NC(=O)CC(=O)NC2CCCCC2)cc1 7.08 µM
C=Cc1ccc(Cn2nc(-c3ccc(C)cc3)ccc2=O)cc1 17.8 µM
Cc1ccc(NC(C)c2cc(Cl)ccc2O)cc1 (stereo not drawn) 17.8 µM
O=C(CSC(=S)N1CCCCC1)c1ccccc1 15.8 µM
CC1CCCC(C)N1C(=O)CSc1nnnn1Cc1ccccc1 (stereo not drawn) 8.91 µM
COc1ccccc1-c1cn(C(C)(C)C)nc1C 14.1 µM
O=C(CN1N=C(c2ccc(Cl)cc2)CCC1=O)NCc1ccc(F)cc1 5.82 µM
Cc1ccccc1CSc1nsc(N)n1 17.8 µM
Cc1ccccc1Nc1cccc2nonc12 20 µM
Cc1cc(NS(=O)(=O)c2ccccc2)cc(Cl)c1O 11.2 µM
CC1CCCC(NC(=O)COC(=O)CCc2ccccc2)C1C (stereo not drawn) 25.1 µM
O=C(CCc1ccccc1)Nc1cc(Cl)ccc1O 6.31 µM
Nc1nc(C23CC4CC(CC(C4)C2)C3)cs1 7.94 µM
O=C(Cn1nc(-c2ccccc2)ccc1=O)NCc1ccc(F)cc1 6.31 µM
CNc1nc(C23CC4CC(CC(C4)C2)C3)cs1 15.8 µM
O=C(Nc1cccc(Cl)c1)OCc1cnc(Cl)s1 31.6 µM
Cc1csc(Nc2ccccc2)n1 35.5 µM
Cn1cc([N+](=O)[O-])c(C(=O)Nc2ccc(C3CCCCC3)cc2)n1 14.1 µM
CC(=O)Nc1ccc(NCc2ccc(C)s2)cc1 17.8 µM
CC1(c2ccc(NC(=O)c3ccccc3F)cc2)CC1(Cl)Cl (stereo not drawn) 12.6 µM
O=C(CN1CCCC1)Nc1ccc(OCc2ccccc2)cc1 15.8 µM
Cc1cccc(Nc2nc(Cl)ncc2F)c1C 28.2 µM
Cc1cccc(N(C(=O)Nc2ccccc2)C2=NCC(C)S2)c1 (stereo not drawn) 25.1 µM
Cc1csc(SCC(=O)NC23CC4CC(CC(C4)C2)C3)n1 15.8 µM
O=C(CCC(=O)c1ccc(Cl)cc1)OCC(=O)c1ccccc1 17.8 µM
O=C(Nc1cccc(Cl)c1)N1CCc2ccccc2C1 11.2 µM
Fc1ccccc1CNc1ccc(Cl)c(Cl)c1 10 µM
Cc1ccc(NC(=O)Cn2nc(-c3ccco3)ccc2=O)cc1Cl 28.2 µM
O=C(Nc1cccc(Cl)c1)C1COc2ccccc2O1 (stereo not drawn) 14.1 µM
Cc1ccccc1CSCC(=O)N/N=C/c1cccs1 15.8 µM
Cc1ccc(C(=S)N2CCCCCC2)cc1 28.2 µM
